# From PubChem BioAssay
# Shown are actives, neighbours in structure and some others; about 28% of the full set was active somewhere.
# CYP2C19 inh: blocks human cytochrome P450 2C19 | P33261 | CYP2C19 Supersomes, luciferin-H EGE luminescence, 30 min | inhibition, % at 5 µM | 96,000 tested, 21% active | AID 778;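 active = CYP2C19 inhibition above a set limit at 5 µM in the primary screen, cut at about 50% in these data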;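 note: plate controls were negative control wells for no effect and 2.5 mM tranylcypromine positive control for full effect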
# Target sequence (P33261 whole entry, looked up): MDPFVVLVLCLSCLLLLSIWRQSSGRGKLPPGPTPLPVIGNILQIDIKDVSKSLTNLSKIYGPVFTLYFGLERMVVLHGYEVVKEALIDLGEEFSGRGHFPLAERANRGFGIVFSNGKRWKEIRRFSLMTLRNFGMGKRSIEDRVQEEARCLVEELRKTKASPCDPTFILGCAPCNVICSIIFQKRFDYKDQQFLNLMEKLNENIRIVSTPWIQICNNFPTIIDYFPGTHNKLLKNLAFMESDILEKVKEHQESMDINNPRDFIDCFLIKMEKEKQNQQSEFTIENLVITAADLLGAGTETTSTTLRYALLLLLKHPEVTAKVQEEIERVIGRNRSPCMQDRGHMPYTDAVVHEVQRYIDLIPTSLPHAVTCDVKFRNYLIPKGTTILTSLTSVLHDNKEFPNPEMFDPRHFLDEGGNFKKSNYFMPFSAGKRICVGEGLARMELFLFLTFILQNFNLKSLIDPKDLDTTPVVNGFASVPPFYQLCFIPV
# CYP2C19 act: cytochrome P450 2C19 (human) activation. P33261. recombinant CYP2C19, luciferin-H EGE luminescence; hits give high values; 0 = fully inhibited enzyme, 1 = untreated enzyme. activation factor at 5 µM. 96,000 tested, under 10 active. AID 1025;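 active = activation factor of at least 2 at 5 µM in the primary screen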;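 note: 0 = wells with 2.5 mM tranylcypromine and 1 = vehicle-only wells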
# CD11b adhes enh: enhancers of human CD11b/CD18 binding to fibrinogen; P05107+P11215; K562 CD11b/CD18 adhesion to fibrinogen, ATPlite luminescence; activation, % at 10 µM; 93,000 tested, 0.07% active;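 active = 10 µM primary screen giving 50% or more activity, confirmed by 40% or more on retest at that dose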
# CYP2C9 inh: inhibitors of human CYP2C9 | P11712 | CYP2C9 Supersomes, luciferin-H conversion, luminescence | inhibition, % at 5 µM | 96,000 tested, 20% active | AID 777;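 active = blocking of liver enzyme CYP2C9 beyond about 50% at 5 µM, limit read from the data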
# CYP2C9 activ: activators of human CYP2C9; P11712; recombinant CYP2C9, luciferin-H conversion, luminescence; hits give high values; factor 1 = untreated enzyme, 0 = blocked; activation factor at 5 µM; 96,000 tested, 1.4% active; AID 1024;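 active = activation factor of 2 or more for CYP2C9 at a 5 µM dose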;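 note: 0 = sulfaphenazole-blocked wells and 1 = vehicle-only wells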
# CD11b adhes inh: CD11b/CD18-fibrinogen binding inhibition. K562 CD11b/CD18 adhesion to fibrinogen, ATPlite luminescence; Mn2+ added to activate the integrin. P05107+P11215. AID 1497. inhibition, % at 10 µM. 93,000 tested, 0.54% active;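 active = primary inhibition of 50% or more at 10 µM, then 40% or more on retest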
# The depositor's hits bear a star; / = no result shown.
SMILES,CYP2C19 inh,CYP2C19 act,CD11b adhes enh,CYP2C9 inh,CYP2C9 activ,CD11b adhes inh
Cc1ccccc1-c1nnc(SCC(=O)Nc2cccc(C)c2C)o1,12,0.9,0,38,0.6,5
Cc1ccc2nc(-c3ccccn3)cc(C(=O)N3CCN(c4ncccn4)CC3)c2c1,20,0.8,8,54*,0.5,0
Cc1cc(NC(=O)C2C3C(=O)N(CCC(C)C)C(C(=O)NCc4ccccc4)C34C=CC2(C)O4)no1 (stereo not drawn),-13,1.1,3,9,0.9,-1
CSc1ncc(Cl)c(C(=O)Nc2ccccc2Cl)n1,/,/,-1,/,/,-11
CS(=O)(=O)N1CCN(c2ccccc2NC(=O)CSc2ccc(Cl)cc2)CC1,78*,0.2,6,87*,0.1,7
O=S(=O)(NCCCCCNS(=O)(=O)c1ccc(F)cc1)c1ccc(F)cc1,54*,0.5,0,73*,0.3,-16
CS(=O)(=O)c1ccc(Cl)c(NC(=O)COC(=O)CNC(=O)c2ccc(Br)o2)c1,-20,1.2,-3,-29,1.3,-5
CN1C(=O)C(O)(C2COC(C)(C)CC2=O)c2ccccc21 (stereo not drawn),-14,1.1,-4,-20,1.2,3
Cc1ccc(Cl)cc1N1CCN(C(CC(C)C)c2nnnn2CC2CCCO2)CC1 (stereo not drawn),34,0.7,1,22,0.8,-2
Cc1cc2ccccc2nc1SCC(=O)N1CCCC1,33,0.7,-1,-22,1.2,-7
Cc1nc2ccccc2c(=O)n1/N=C/c1c(O)ccc2oc3c(c12)CCCC3,13,0.9,18,77*,0.2,13
O=C(CC1CCCCC1)N1CCCC(c2nc(-c3ccc(S(=O)(=O)N4CCCC4)cc3)no2)C1 (stereo not drawn),30,0.7,-6,60*,0.4,13
COc1cccc(NC(=O)c2cn(C)c(=O)c3cc(OC)c(OC)cc23)c1,-6,1.1,/,18,0.8,/
CC(NC(=O)Nn1cnnc1)(C(F)(F)F)C(F)(F)F,-8,1.1,-5,16,0.8,21
Cc1ccc(Nc2nc3c([nH]2)c(=O)n(C)c(=O)n3C)cc1,9,0.9,-2,60*,0.4,-8
O=C(CCCSc1nc2sc3c(c2c(=O)[nH]1)CCC3)NCCO,6,0.9,-1,16,0.8,-7
CC(C)NC(=O)C(C)n1cccc1C(=O)c1ccccc1 (stereo not drawn),18,0.8,/,55*,0.5,/
Cn1c(SCc2nc3ccccc3c(=O)[nH]2)nnc1-c1ccco1,51*,0.5,6,-4,1,-31
CCC(CCC(=O)Nc1ccc(S(N)(=O)=O)cc1)C(=O)O (stereo not drawn),6,0.9,-3,7,0.9,-36
CS(=O)(=O)N(CC(=O)Nc1ccc(F)c(F)c1)c1cccc([N+](=O)[O-])c1,/,/,-2,/,/,-3
Cc1ccc(C(=O)N[C@H](C(=O)OCc2cc(=O)oc3cc(C)ccc23)C(C)C)cc1,/,/,-2,/,/,7
Cc1ccccc1COc1ccc(/C(O)=C2/C(=O)C(=O)N(CCCn3ccnc3)C2c2ccco2)cc1 (stereo not drawn),75*,0.2,-1,95*,0,-6
Cc1cc(-c2csc(N)n2)c(C)n1CCc1ccccc1,84*,0.2,12,66*,0.3,-13
COc1ccccc1NC(=O)C(C)NS(=O)(=O)c1ccc(Cl)cc1 (stereo not drawn),74*,0.3,-2,-237,3.4*,-14
Cc1ccc(-c2csc(NC(=O)COC(=O)c3cccc(S(=O)(=O)N4CCOCC4)c3)n2)cc1,14,0.9,-1,14,0.9,9
SMILES,CYP2C19 inh,CYP2C19 act,CD11b adhes enh,CYP2C9 inh,CYP2C9 activ,CD11b adhes inh
Cc1ccc(-c2csc(N(C)C(=O)c3c(C)nn(-c4ccccc4)c3Cl)n2)cc1,44,0.6,-6,74*,0.3,29
CCOC(=O)N1CCN(c2c(NCCCN3CCCCCC3)c(=O)c2=O)CC1,-10,1.1,-3,-11,1.1,-1
CC1CCN(CC(O)COc2cccc(F)c2)CC1 (stereo not drawn),40,0.6,-4,-6,1.1,87*
COc1ccc(-c2oc(NC(=O)CSc3nncn3C)c(C#N)c2-c2ccc(OC)cc2)cc1,39,0.6,0,58*,0.4,5
CN(C)CCCNc1cn[nH]c(=O)c1Cl,-4,1,-3,5,0.9,-1
Cc1cc(C)n(-c2ccc(C(=O)NCc3ccc4c(c3)OCO4)cc2)n1,42,0.6,-2,49,0.5,-18
Cc1nc(N2C(=O)C(=O)/C(=C(/O)c3ccccc3)C2c2ccco2)sc1C (stereo not drawn),53*,0.5,2,61*,0.4,19
COc1ccc(-c2ccc(C#N)c(SCC(=O)Nc3sc4c(c3C#N)CCC4)n2)cc1OC,42,0.6,42,98*,0,-35
CCS(=O)(=O)N1CCC(C(=O)Nc2cccc(C(C)=O)c2)CC1,70*,0.3,0,12,0.9,-8
CCOC(=O)C1=NN(C(=O)c2ccc(C)cc2)C(O)(c2ccc(Cl)cc2)C1 (stereo not drawn),56*,0.4,1,34,0.7,4
CCCC(=O)NC(Nc1cc(C(F)(F)F)ccc1Cl)C(Cl)(Cl)Cl (stereo not drawn),14,0.9,-2,20,0.8,-5
CN1CCN(C(=S)NC(=O)/C=C/c2cccc3ccccc23)CC1,39,0.6,-3,-201,3*,-2
O=S(=O)(c1ccc(F)cc1)N1CCn2c(nc3ccccc32)C1,44,0.6,-3,15,0.9,-7
O=C(NCc1ccco1)C1(c2ccccc2)CCCC1,57*,0.4,-1,35,0.6,-7
CCOc1cc(CNCc2ccncc2)cc(Br)c1OCc1ccccc1F,85*,0.1,-7,91*,0.1,89*
CCCCCOc1ccc(N2C(=O)CC(N(O)c3ccccc3)C2=O)cc1 (stereo not drawn),-11,1.1,0,-1,1,-4
Cc1ccc(Cn2nnc3c(=O)[nH]c(C4CCN(S(=O)(=O)c5ccccc5)CC4)nc32)cc1,31,0.7,/,79*,0.2,/
COc1ccccc1NC(=O)C1=C(C)Nc2nc(-c3cccs3)nn2C1c1cccnc1 (stereo not drawn),16,0.8,4,43,0.6,-1
CCOC(=O)c1c(NC(=O)C(=O)N/N=C/c2ccccc2O)sc2c1CCCCC2,/,/,26,/,/,4
N/C(Cc1ccc(Cl)cc1Cl)=N\OC(=O)c1cccs1,54*,0.5,-4,44,0.6,-7
CCS(=O)(=O)N1CCN(c2ccc(Cl)cc2[N+](=O)[O-])CC1,/,/,1,/,/,10
COc1ccc(CCNS(=O)(=O)c2ccc3c(c2)CC(C)N3C(C)=O)cc1OC (stereo not drawn),25,0.8,/,38,0.6,/
Cc1nc(-c2ccccc2)sc1-c1n[nH]c(=S)n1C,9,0.9,/,15,0.8,/
